Results published in PubChem BioAssay (NCI).
This is part of a sample that, as a whole, favours compounds with a hit. Of some 83,000 tested, about 20% had one in any assay.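 Cells were grown in 96-well plates and exposed to the test compound at a single concentration for 48 hours; results are reported as percent growth, with values below 10 considered active.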 Values without a mark were called inactive. Activity calls are given as the source filed them.

Legend:
Experiment in all cases: NCI-60 one-dose screen, 48 h (100 = growth as untreated, 0 = no growth, -100 = all killed)
NCI-H23 lung = settings: 10 µM unless noted
NCI-H226 lung = settings: 10 µM unless noted
NCI-H322M lung = settings: 10 µM unless noted
HOP-62 NSCLC = settings: 10 µM unless noted
NCI-H460 lung = settings: 10 µM unless noted
HOP-92 NSCLC = settings: 10 µM
NCI-H522 lung = settings: 10 µM unless noted
A549/ATCC NSCLC = settings: 10 µM unless noted
786-0 renal = settings: 10 µM unless noted
COLO 205 colon = settings: 10 µM unless noted
DU-145 prostate = settings: 10 µM unless noted
K-562 leukemia = settings: 10 µM unless noted
MALME-3M melanoma = settings: 10 µM unless noted
MDA-MB-231 breast = settings: 10 µM unless noted
SF-268 CNS = settings: 10 µM unless noted
SF-295 CNS = settings: 10 µM unless noted
SF-539 CNS = settings: 10 µM unless noted
UACC-257 melanoma = settings: 10 µM unless noted

Compound	growth (NCI-H23 lung)	growth (NCI-H226 lung)	growth (NCI-H322M lung)	growth (HOP-62 NSCLC)	growth (NCI-H460 lung)	growth (HOP-92 NSCLC)	growth (NCI-H522 lung)	growth (A549/ATCC NSCLC)	growth (786-0 renal)	growth (COLO 205 colon)	growth (DU-145 prostate)	growth (K-562 leukemia)	growth (MALME-3M melanoma)	growth (MDA-MB-231 breast)	growth (SF-268 CNS)	growth (SF-295 CNS)	growth (SF-539 CNS)	growth (UACC-257 melanoma)
COc1ccc(Cn2cc3c(c2-c2cc(OC)c(OC)c(OC)c2)CCc2c(CN4CCOCC4)noc2-3)cc1	9.12% (active)	57.9%	52.7%	45%	8.85% (active)	100%	12.3%	32.9%	55.4%	14.9%	20%	12.6%	43.3%	31.8%	47.7%	13.3%	3.49% (active)	73.4%
N=c1c2cc(-c3ccccc3)oc2ncn1/N=C/c1ccc(Cl)cc1	97.8%	71%	90.9%	82.6%	6.07% (active)	105%	91.6%	41.7%	85.5%	89.2%	38.8%	78.7%	38.5%	96.3%	76.3%	93.1%	82.7%	95.1%
C=CCn1c(-c2nc3ccc(C(=C(C#N)C#N)c4ccccc4)cc3[nH]2)cc2cc(Br)ccc21	46.9%	66.4%	70.6%	59.5%	42.2%	63%	60.2%	51.7%	59.2%	65.3%	72.4%	23.7%	84.1%	58.3%	62.9%	43.1%	65.3%	70.9%
Cn1ccnc1C(=O)/C=C/c1ccc(CNC(=O)c2ccc(F)cc2)cc1	5.81% (active)	51.7%	29.7%	41.6%	-27.1% (active)	62.3%	24.3%	27.6%	21.9%	42.8%	13.2%	11.3%	84%	11%	9.43% (active)	49.1%	-20% (active)	80.6%
CN1CCN(Cc2ccc(NC(=O)c3cncc(C#Cc4cnc5ccc(OCC6(C)COC6)nn45)c3)cc2C(F)(F)F)CC1	-76.2% (active)	-62.4% (active)	-81.2% (active)	-69.4% (active)	-77.5% (active)	-70.6% (active)	-28.3% (active)	-43.8% (active)	-55.4% (active)	-58.5% (active)	-85.3% (active)	4.99% (active)	-79.8% (active)	-74.1% (active)	-62.2% (active)	-97.1% (active)	-88.6% (active)	-70.6% (active)
NC(N)=Nc1ccc(Oc2cccc(NC(N)=Nc3ccc(I)cc3F)c2)cc1	77.4%	88.2%	80.4%	76.4%	65.9%	39%	66.8%	68.7%	86.4%	48.9%	97.6%	69.9%	83%	83.6%	36.4%	77.3%	62.6%	86.4%
C=C(C=O)[C@@H]1CC[C@]2(C)[C@H](C(=O)C=C3[C@H]4C[C@](C)(C(=O)OC)CC[C@]4(C)CC[C@]32C)[C@@]1(C)CCC#N	4.93% (active)	-53.6% (active)	109%	41.2%	32.4%	-35.2% (active)	52.5%	104%	13.6%	86.4%	6.32% (active)	5.75% (active)	-49.8% (active)	-19% (active)	32%	28.4%	-29.1% (active)	-13.6% (active)
CCC1=Cc2cc(OC)ccc2OC12C=Cc1cc(OC)ccc1O2 (stereo unspecified)	17%	65.4%	50.2%	64.3%	4.15% (active)	57.3%	-23.9% (active)	26.5%	37.3%	-6.28% (active)	19.9%	12.6%	58.4%	34.9%	39.2%	15.7%	-23.7% (active)	79.6%
O=C(CSc1nc2ccccc2c(=O)n1-c1ccc(Cl)cc1)N/N=C/c1ccc(N2CCCCC2)cc1	65.9%	38.2%	77%	18.4%	9.74% (active)	62.3%	88.1%	49.4%	7.2% (active)	82.1%	29.1%	73.6%	64.2%	72%	34.7%	76.4%	41.3%	97.1%
Cc1ccc2c(c1)Oc1nc(N)c(C#N)c(N)c1C2Sc1ccc(F)cc1 (stereo unspecified)	-88.2% (active)	-50.6% (active)	-98.7% (active)	-86.3% (active)	-50.4% (active)	-93.6% (active)	-58.1% (active)	-82.2% (active)	-97.3% (active)	-49.7% (active)	-98.9% (active)	-13.6% (active)	-91.9% (active)	-92.5% (active)	-81.6% (active)	-96.9% (active)	-99% (active)	-94.4% (active)
CCCCCc1ccc(S(=O)(=O)Nc2cc(-c3csc(NC(=O)CN4CCN(C)CC4)n3)ccc2N2CCN(C)CC2)cc1	45.1%	71.8%	6.19% (active)	42.5%	-56% (active)	49.9%	-39.5% (active)	15.7%	-50.9% (active)	-51.2% (active)	15.9%	1.1% (active)	-91.4% (active)	-52.7% (active)	-33.5% (active)	-63.9% (active)	-86.2% (active)	-58.4% (active)
COc1cc(-c2nnc(SCc3ccc(O)c4ncccc34)n2-c2ccccc2)cc(OC)c1OC	9.25% (active)	8.85% (active)	19.2%	6.41% (active)	-29.8% (active)	-12.5% (active)	-8.34% (active)	0.31% (active)	8.31% (active)	10.1%	15.2%	4.83% (active)	-4.75% (active)	24.7%	8.87% (active)	0.13% (active)	0.686% (active)	-18.1% (active)
COc1cc(Cn2cc3c(c2)-c2onc(CN4CCOCC4)c2CC3)cc(OC)c1OC	94.6%	87.1%	100%	95.6%	111%	89.7%	86%	101%	100%	114%	113%	72.5%	91.8%	82.6%	99.7%	93%	99.2%	101%
COc1ccc2c(c1)Oc1nc(N)c(C#N)c(N)c1C2Sc1ccc(C)cc1 (stereo unspecified)	-19.3% (active)	-1.63% (active)	51.9%	100%	-37.6% (active)	-35.9% (active)	-51.5% (active)	75.6%	-80.7% (active)	-16.7% (active)	-50% (active)	4.37% (active)	-57% (active)	-77.1% (active)	50%	92.9%	-34% (active)	9.55% (active)
CCCCCc1ccc(S(=O)(=O)Nc2cccc(-c3csc(NC(=O)CNCCN(C)C)n3)c2)cc1	94.6%	87.5%	90.4%	98.8%	51.9%	53%	91%	84.8%	61.6%	74.6%	84.8%	9.48% (active)	74%	93.5%	78.6%	95.5%	91.1%	96.1%
CN(C)CCNC(=O)c1ccc(-c2nc3ccc4[nH]ncc4c3c3c2COCC3)cc1	-5.76% (active)	9.31% (active)	2.32% (active)	5.23% (active)	6.12% (active)	-24.1% (active)	-46% (active)	38.5%	22.6%	-52.3% (active)	4.89% (active)	8.14% (active)	-24% (active)	-5.19% (active)	-16.2% (active)	3.44% (active)	-53% (active)	22.1%
CCn1c2ccccc2c2cc(-n3nncc3-c3ccccc3)ccc21	7.25% (active)	47.8%	45.1%	66%	0.528% (active)	57.8%	4.55% (active)	24.5%	31.6%	-10.9% (active)	13.3%	10.3%	56.3%	27.2%	35.2%	15.7%	-17.7% (active)	85.4%
